Screens (PubChem BioAssay)
Hits are enriched below; roughly 3.2% of the tested compounds scored in any of these assays.
Tau filament bind: binders of human tau filaments; P10636; 71,000 tested, 2% active; Potency, µM (titrated, usually from 57.1 µM), for inactives: at the top dose activity change, negative = inhibition; recombinant tau filaments, thioflavin S fluorescence, 15 h; filaments grown with octadecylsulfate alongside compound; AID 596;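 further: on the % scale 0 is the no-effect control and ±100 the full control effect; actives lower thioflavin S fluorescence by blocking filaments or displacing dye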
Target sequence (P10636 whole entry, looked up): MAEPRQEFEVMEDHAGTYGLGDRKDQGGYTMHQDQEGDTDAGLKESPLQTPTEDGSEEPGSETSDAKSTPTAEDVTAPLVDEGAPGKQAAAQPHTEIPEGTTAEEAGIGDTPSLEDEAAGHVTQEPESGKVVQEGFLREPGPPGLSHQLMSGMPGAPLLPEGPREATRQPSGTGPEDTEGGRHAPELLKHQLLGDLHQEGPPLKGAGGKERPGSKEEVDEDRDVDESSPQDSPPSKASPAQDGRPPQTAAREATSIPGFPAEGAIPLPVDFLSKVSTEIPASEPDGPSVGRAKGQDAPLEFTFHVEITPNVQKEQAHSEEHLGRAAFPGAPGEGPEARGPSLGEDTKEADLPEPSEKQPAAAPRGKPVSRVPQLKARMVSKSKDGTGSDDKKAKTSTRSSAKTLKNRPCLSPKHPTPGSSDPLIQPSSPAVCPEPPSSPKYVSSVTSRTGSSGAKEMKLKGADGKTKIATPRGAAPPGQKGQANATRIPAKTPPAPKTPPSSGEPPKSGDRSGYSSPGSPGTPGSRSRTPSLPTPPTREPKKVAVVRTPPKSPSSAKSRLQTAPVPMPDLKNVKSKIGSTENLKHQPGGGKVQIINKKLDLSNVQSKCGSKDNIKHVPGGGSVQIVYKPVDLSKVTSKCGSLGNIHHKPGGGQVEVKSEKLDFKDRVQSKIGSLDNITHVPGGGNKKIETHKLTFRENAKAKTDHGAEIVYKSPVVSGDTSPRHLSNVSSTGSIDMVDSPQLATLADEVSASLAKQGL
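Quantitative HTS: thioflavine S signal from ODS-induced tau filaments, excited at 450 nm, emission 510 nm. Conditions: 1 uM tau, 30 uM ODS, 15 h at 37 C, pH 7.4.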
15-hLO inh: blocks human 15-lipoxygenase activity; 74,000 tested, 1.4% active; Potency, µM (doses to about 57.1 µM), inactives show top-dose activity change, negative = inhibition, most hits filed as inhibitors; AID 887; purified 15hLO-1, xylenol orange hydroperoxide absorbance; further: on the % scale 0 is the no-effect control and ±100 the full control effect; nearly all actives have a fitted effect of over 55% in size
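Compounds were preincubated 15 min at room temperature with 40 nM purified human enzyme (25 mM Hepes pH 7.5, 0.01% Triton X-100); 50 uM arachidonic acid reacted 6 min. Fe-xylenol orange detection, 30 min, absorbance ratio 573/405 nm.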
Casp7 inh: blocks human caspase-7 allosterically or competitively; P55210; recombinant caspase-7, Ac-DEVD-AFC fluorescence rate; Potency, µM (highest dose often 57.5 µM), for inactives: at the highest dose activity change, negative = inhibition, most hits filed as inhibitors; 75,000 tested, 0.02% active; AID 889; active means well fitted inhibition curve with a large enough effect in the main read-out, with a control signal flat, not every such curve was filed as active; inconclusive means small, poorly fitted or top-dose-only effect, or a change in a side signal; further: % of control where 0% means no effect
Pol III holo inh: DNA polymerase III holoenzyme inhibition | reconstituted DNA polymerase III holoenzyme replication, biochemical | 71,000 tested, 0.25% active | Potency, µM (titrated, usually from 57.1 µM), without a hit: at the top dose activity change, negative = inhibition | AID 603; further: on the % scale 0 is the no-effect control and ±100 the full control effect
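Reconstituted *E. coli* holoenzyme (0.35 nM Pol III, 1 nM beta, 154 nM SSB, 2 nM primase) was preincubated with compound for 15 min at RT. Synthesis on 1.4 nM ssM13Gori ran 35 min, then was stopped with PicoGreen/EDTA and read as dsDNA fluorescence.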
Caspase-1 inhib: allosteric or competitive inhibitors of human caspase-1 | Potency, µM (top dose mostly 57.5 µM), without a hit: at the highest dose activity change, negative = inhibition, hits mostly inhibitors | 75,000 tested, 0.03% active | Caspase-1 enzyme, Ac-WEHD-AFC fluorogenic rate | P29466 | AID 900;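 further: plate controls were vehicle for no effect and no substrate for full effect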
* marks the source's active call; other numbers are inactive results; i = inactive; ? = inconclusive; · = no result given; ! = not active in a repeat; [ ] = another dose, or the depositor's remark. Unless noted, the call rests on the fitted dose curve; in most records, active means well fitted curve in the direction sought with a large enough effect; inconclusive means small, poorly fitted or top-dose-only effect, or another doubt; inactive means no such curve, though single readings can be large; an effect the other way counts as inactive or inconclusive. Potency means the concentration at half of the fitted maximal effect.

SMILES	Tau filament bind	15-hLO inh	Casp7 inh	Pol III holo inh	Caspase-1 inhib
O=C1c2ccccc2C(Nc2ccc(F)c(Cl)c2)N1Cc1ccco1 (stereo unspecified)	12.6µM*	?	-4.2%	0.1%	-2.3%
O=C(O)c1cc(O)c2c(c1)[C@H]([C@H]1c3cc(C(=O)O)cc(O)c3C(=O)c3c(O[C@@H]4OC(CO)C(O)C(O)C4O)cccc31)c1cccc(O[C@@H]3OC(CO)C(O)C(O)C3O)c1C2=O (stereo partly specified)	·	12.6µM*	10µM*	·	25.1µM*
CC(=O)C1=C(O)C=C(c2ccco2)CC1c1ccco1 (stereo unspecified)	20µM*	?	-7.7%	-2.2%	-5.2%
Cc1ccccc1Cn1nc(C)c(NC(=O)c2cc3nc(-c4ccco4)cc(C(F)(F)F)n3n2)c1C	7.94µM*	?	?	-0.5%	?
c1coc(-c2nc3c4c5c(sc4ncn3n2)CCCC5)c1	8.0%	1.1%	-0.7%	-1.5%	0.6%
N#Cc1sc2nc3c(c(-c4ccco4)c2c1N)CCCC3	3.16µM*	-29.0%	-13.5%	-15.9%	-14.9%
COc1ccc(CCn2c(=N)c(C(=O)N3CCN(C)CC3)cc3c(=O)n4ccccc4nc32)cc1	15.8µM*	-14.9%	?	-10.5%	·
CC(C)CO/N=C1/[C@H]2O[C@@H]2[C@@H](O)[C@H]2[C@H]1CCn1c(=O)n(-c3ccccc3)c(=O)n12	·	3.5%[11.4 µM]	-6.1%[11.5 µM]	·	-1.7%[11.5 µM]
O=c1c(-c2ccc(Cl)cc2)nc2cnc(N3CCNCC3)nc2n1-c1ccccc1	3.16µM*	4.8%	?	-3.9%	·
CNNCc1ccc(C(=O)NC(C)C)cc1	-9.5%[25.6 µM]	7.94µM*	-0.1%[25.7 µM]	-8.3%[25.6 µM]	-13.5%[25.7 µM]
NC(=O)CSc1nc2scc(-c3ccco3)c2c(=O)n1-c1ccccc1	-1.7%	-9.2%	-14.8%	-1.8%	-3.4%
CN1CCN(c2ncc3nc(-c4cc(F)cc(F)c4)c(=O)n(C4CC4)c3n2)CC1	15.8µM*	-1.9%	?	-8.3%	·
CCCNC(=O)OC[C@@H]1O[C@H](CCO/N=C(\C)CCN2CCc3nc(CC)c(CC)cc3C2)C=C[C@@H]1Oc1ccc(OC)cc1	·	6.6%[11.4 µM]	-1.9%[11.5 µM]	·	2.3%[11.5 µM]
C[C@@H]1O[C@@H](n2cc(F)c(=O)[nH]c2=O)[C@H](O)[C@@H]1O	8.0%	5.3%	1.8%	-2.8%	-2.5%
COc1ccccc1N1CCN(Cc2ccco2)CC1	-20.0%	-5.7%	2.5%	1.9%	0.4%
O=Nc1ccc(Nc2ccccc2)cc1	31.6µM*	-21.4%	2.8%	1.3%	-3.5%
COc1ccc2[nH]c3c(c2c1)CN(C)CC3	25.1µM*	?	-10.2%	-3.3%	-6.6%
O=c1c(-c2cc(F)cc(F)c2)nc2cnc(N3CCNCC3)nc2n1-c1ccccc1	3.98µM*	1.7%	?	-10.0%	·
CC(=O)N1[C@H](C)C=C[C@]1(Cc1ccccc1)C(=O)NCc1ccc(C)o1	23.4%	-0.3%	-0.3%	-9.7%	-10.8%
CN1c2ccccc2C(C)(C)C12C=Cc1cc(O)ccc1O2 (stereo unspecified)	25.1µM*	?	-9.4%	-6.9%	-3.7%
Cn1c(=O)c2cc(S(=O)(=O)Nc3ccc4c(c3)OCO4)ccc2n(C)c1=O	0.7%	2.7%	0.3%	0.8%	-1.8%
CCOC(=O)N/N=C1/C[C@@H](O)[C@@H](O)[C@@H]2[C@@H]3C(=O)N(C[C@@H]4CCCO4)C(=O)[C@H]3CC[C@H]12	·	1.2%[11.4 µM]	-4.7%[11.5 µM]	·	-1.6%[11.5 µM]
CC1CCC2C(=O)N3C(CCC(C)C3c3ccc(-c4ccco4)cc3)C(=O)N2C1c1ccc(-c2ccco2)cc1 (stereo unspecified)	·	2.51µM*	-17.6%[11.5 µM]	·	0.2%[11.5 µM]
Cc1onc(-c2ccccc2Cl)c1C(=O)N1CCCc2ccccc21	-0.3%	5.4%	-7.2%	0.5%	-0.2%
c1ccc(-c2nn3c(-c4ccco4)nnc3s2)nc1	-23.6%	-17.3%	-1.6%	-4.5%	-2.3%
SMILES	Tau filament bind	15-hLO inh	Casp7 inh	Pol III holo inh	Caspase-1 inhib
O=C(CCS(=O)(=O)c1cccc2nonc12)N1CCCc2ccccc21	-2.4%	9.3%	-0.1%	-2.7%	0.5%
O=C(Nc1cnn(C23CC4CC(CC(C4)C2)C3)c1)c1cnn2c(C(F)(F)F)cc(-c3ccco3)nc12	2µM*	-8.6%	-6.3%	-5.2%	-4.5%
COc1ccccc1-c1nccc(NCc2ccccc2)n1	1.9%	-10.5%	-1.9%	-8.3%	-4.5%
CN1C=CC=C/C1=C1\SC(=S)N(C2CCCCC2)C1=O	3.98µM*	-24.1%[11.4 µM]	-4.9%	-4.7%[11.4 µM]	-3.3%
Clc1ccc2c(c1)C1OCCC1C(c1ccco1)N2 (stereo unspecified)	25.1µM*	-28.9%	-8.9%	3.8%	-6.8%
CN(C)CN1CSC(=S)N(CN(C)C)C1	-10.1%[11.4 µM]	?	1.6%[11.5 µM]	-0.6%[11.4 µM]	-1.3%[11.5 µM]
C=C(C)CSC1=C(C#N)C(c2ccccc2Cl)CC(=O)N1 (stereo unspecified)	-6.0%	15.8µM*	1.2%	-2.9%	0.2%
O=C(O)C/C(=C\c1ccccc1)C(=O)O	0.8%[11.4 µM]	1.3%[11.4 µM]	0.2%[11.5 µM]	-1.9%[11.4 µM]	3.0%[11.5 µM]
Cc1c(N)c(=O)n(-c2ccccc2)n1C	4.6%[25.6 µM]	-1.4%	0.8%	6.2%[25.6 µM]	0.5%
COc1ccc(COC(=O)N/N=C2/C[C@@H](O)[C@@H](O)[C@@H]3[C@@H]4C(=O)N(C(C)(C)C)C(=O)[C@H]4CC[C@@H]23)cc1	·	8.9%[11.4 µM]	0.4%[11.5 µM]	·	-0.8%[11.5 µM]
CC(NS(C)(=O)=O)C(c1cccs1)N1CCN(c2ccccc2)CC1 (stereo unspecified)	-3.4%	5.2%	-1.2%	-12.6%	6.3%
Oc1ccc(C=Nc2ccc(N3CCOCC3)cc2)c(O)c1	20µM*	?	-12.8%	-14.6%	-5.2%
CCCCCCCCCCCCCCCC(=O)NCCc1ccc(O)c(O)c1	·	-4.8%	-1.7%	·	1.5%
C=CCn1c2ccccc2c2nnc(SCCCn3c(=O)[nH]c4ccccc43)nc21	3.16µM*	15.8µM*	-5.2%	-14.7%	-3.1%
O=[N+]([O-])c1cccc2c(Br)[nH]nc12	39.8µM*!	12.6µM*	-1.5%	-7.9%	3.3%
COc1ccc(-n2c(=O)c(-c3ccccc3)nc3cnc(N4CCNCC4)nc32)cc1	?	15.4%	-21.2%	-7.4%	-13.2%
CCOc1cc(-c2cc(-c3ccc(N)cc3)nc(N)c2C#N)ccc1O	31.6µM*	25.1µM*	?	-6.0%	·
FC(F)(F)c1cc(-c2ccc3c(c2)OCO3)nc(NCc2ccco2)n1	-9.9%	20µM*	0.5%	-8.6%	2.9%
CCOc1ccc(OCC)c(NS(=O)(=O)c2cccc3nsnc23)c1	25.1µM*	-10.6%	1.5%	-3.5%	-4.2%
CCN(CC)c1ccc(NS(=O)(=O)c2ccc3c(c2)oc(=O)n3C)c(C)c1	-18.8%	20µM*	-3.1%	-11.6%	-1.9%
COc1ccc(OC)c(NC2c3ccccc3C(=O)N2Cc2ccc3c(c2)OCO3)c1 (stereo unspecified)	20µM*	-12.7%	-3.2%	-3.0%	-1.8%
O=C(Nc1ccc(F)cc1F)c1cc(-c2ccco2)on1	20µM*	-28.0%	-8.4%	0.7%	-2.2%
COc1ccc(N2CCN(C(=O)c3ccc(NS(=O)(=O)c4ccccc4)cc3)CC2)cc1	-0.7%	5.01µM*	-2.9%	3.4%	0.1%
